# According to ChEMBL document CHEMBL1961873, “Compounds: GSK PKIS; Assays: Nanosyn kinase panel” (2012):
# Assays:
# [1] = target: Tyrosine-protein kinase CSK (Homo sapiens) (UniProt P41240); conditions: at 1 µM;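 note: each value is an averaged inhibition reading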
# [2] = target: T1, Discoidin domain-containing receptor 2 (Homo sapiens) (UniProt Q16832); conditions: at 0.1 µM
# T1 sequence (whole entry): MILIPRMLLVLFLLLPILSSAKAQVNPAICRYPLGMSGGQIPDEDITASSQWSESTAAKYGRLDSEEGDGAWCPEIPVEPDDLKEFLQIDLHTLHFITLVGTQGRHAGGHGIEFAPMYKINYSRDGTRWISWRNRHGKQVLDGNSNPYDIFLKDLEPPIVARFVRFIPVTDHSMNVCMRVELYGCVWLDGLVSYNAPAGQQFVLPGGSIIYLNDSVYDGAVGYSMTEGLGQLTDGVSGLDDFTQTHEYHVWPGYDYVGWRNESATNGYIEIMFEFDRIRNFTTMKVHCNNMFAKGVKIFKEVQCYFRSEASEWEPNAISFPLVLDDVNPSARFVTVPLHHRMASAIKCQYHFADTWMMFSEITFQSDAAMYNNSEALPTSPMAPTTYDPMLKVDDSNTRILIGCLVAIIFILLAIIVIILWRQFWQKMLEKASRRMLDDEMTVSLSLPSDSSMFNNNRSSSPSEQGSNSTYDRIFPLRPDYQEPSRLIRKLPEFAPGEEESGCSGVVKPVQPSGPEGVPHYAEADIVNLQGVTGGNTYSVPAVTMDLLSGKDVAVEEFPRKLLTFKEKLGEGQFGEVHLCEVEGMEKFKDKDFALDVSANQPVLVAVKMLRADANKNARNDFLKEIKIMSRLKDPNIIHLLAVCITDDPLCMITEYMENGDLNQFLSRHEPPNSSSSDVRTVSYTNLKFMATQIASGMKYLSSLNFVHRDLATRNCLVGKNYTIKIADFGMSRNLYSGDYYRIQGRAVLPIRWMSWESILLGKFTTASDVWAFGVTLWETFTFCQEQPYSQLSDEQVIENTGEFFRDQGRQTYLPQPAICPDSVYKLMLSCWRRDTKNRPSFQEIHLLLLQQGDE
# [3] = target: T1, Discoidin domain-containing receptor 2 (Homo sapiens); conditions: at 1 µM
# [4] = target: Epidermal growth factor receptor (Homo sapiens) (UniProt P00533); conditions: at 0.1 µM
# Epidermal growth factor receptor (Homo sapiens), sequence (P00533 whole entry): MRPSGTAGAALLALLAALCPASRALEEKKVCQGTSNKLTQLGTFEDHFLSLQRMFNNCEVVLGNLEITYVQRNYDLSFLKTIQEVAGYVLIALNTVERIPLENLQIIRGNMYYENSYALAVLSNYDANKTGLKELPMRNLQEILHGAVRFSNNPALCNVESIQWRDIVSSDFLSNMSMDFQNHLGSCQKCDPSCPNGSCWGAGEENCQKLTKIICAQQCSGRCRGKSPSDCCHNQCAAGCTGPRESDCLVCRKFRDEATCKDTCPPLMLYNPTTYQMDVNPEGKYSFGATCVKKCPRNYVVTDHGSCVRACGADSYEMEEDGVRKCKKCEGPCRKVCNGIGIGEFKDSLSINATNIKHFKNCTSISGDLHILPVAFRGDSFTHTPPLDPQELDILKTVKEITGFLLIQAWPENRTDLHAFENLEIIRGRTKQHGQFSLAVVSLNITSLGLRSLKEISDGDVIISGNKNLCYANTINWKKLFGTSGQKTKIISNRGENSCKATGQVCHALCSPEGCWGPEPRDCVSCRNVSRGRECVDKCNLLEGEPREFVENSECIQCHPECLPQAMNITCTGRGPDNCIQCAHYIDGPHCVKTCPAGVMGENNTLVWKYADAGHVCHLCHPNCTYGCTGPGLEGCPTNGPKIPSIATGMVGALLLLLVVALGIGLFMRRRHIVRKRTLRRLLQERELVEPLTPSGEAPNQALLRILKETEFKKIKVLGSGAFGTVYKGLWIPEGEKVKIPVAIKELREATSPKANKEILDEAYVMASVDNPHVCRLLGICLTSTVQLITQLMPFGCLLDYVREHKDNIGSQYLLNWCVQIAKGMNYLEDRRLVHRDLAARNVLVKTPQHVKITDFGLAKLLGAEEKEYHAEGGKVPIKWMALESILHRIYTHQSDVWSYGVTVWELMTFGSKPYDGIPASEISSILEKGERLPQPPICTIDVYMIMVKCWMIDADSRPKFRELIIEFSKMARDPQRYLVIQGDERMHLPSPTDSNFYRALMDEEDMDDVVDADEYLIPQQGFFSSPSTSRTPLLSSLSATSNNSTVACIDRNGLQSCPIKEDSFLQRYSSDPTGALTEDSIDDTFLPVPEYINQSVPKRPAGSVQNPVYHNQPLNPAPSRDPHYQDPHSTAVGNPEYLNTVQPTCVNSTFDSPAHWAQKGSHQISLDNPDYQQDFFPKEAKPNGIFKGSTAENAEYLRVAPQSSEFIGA
# [5] = target: Epidermal growth factor receptor (Homo sapiens) (UniProt P00533); conditions: at 1 µM
# [6] = system: Epidermal growth factor receptor (Homo sapiens), P00533 [L858R]; conditions: at 0.1 µM
# Epidermal growth factor receptor (Homo sapiens), P00533 [L858R], sequence (P00533 whole entry L858R): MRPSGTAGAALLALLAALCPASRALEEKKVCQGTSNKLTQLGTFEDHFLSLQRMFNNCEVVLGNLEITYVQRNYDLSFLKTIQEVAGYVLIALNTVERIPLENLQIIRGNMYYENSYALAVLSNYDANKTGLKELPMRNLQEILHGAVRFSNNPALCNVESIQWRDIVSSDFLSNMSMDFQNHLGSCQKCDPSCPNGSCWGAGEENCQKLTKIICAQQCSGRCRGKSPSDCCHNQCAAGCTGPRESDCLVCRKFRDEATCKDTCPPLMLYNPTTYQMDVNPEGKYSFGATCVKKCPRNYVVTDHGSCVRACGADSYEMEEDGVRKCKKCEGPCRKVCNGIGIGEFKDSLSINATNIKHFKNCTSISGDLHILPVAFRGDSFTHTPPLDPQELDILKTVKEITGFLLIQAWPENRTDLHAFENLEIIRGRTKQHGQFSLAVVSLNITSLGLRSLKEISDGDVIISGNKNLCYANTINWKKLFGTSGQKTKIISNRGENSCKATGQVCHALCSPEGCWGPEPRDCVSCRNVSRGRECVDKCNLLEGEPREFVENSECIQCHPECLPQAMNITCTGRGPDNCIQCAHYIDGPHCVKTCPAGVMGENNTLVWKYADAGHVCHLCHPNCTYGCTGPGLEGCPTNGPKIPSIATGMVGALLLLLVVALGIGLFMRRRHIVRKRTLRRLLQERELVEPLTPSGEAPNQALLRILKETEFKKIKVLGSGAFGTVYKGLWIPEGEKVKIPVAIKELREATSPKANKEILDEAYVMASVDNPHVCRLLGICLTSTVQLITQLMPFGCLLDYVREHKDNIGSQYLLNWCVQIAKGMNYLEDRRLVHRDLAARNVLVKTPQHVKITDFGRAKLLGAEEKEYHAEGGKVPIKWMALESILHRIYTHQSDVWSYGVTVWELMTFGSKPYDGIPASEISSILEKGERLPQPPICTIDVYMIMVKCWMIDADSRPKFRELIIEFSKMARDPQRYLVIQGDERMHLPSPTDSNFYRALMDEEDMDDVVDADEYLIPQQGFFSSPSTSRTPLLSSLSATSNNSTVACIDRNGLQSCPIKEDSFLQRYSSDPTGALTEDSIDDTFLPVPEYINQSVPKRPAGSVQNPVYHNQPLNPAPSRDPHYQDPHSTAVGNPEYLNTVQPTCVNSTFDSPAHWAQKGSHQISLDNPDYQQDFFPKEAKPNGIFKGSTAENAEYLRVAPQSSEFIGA
# [7] = system: Epidermal growth factor receptor (Homo sapiens), P00533 [L858R]; conditions: at 1 µM
# [8] = system: Epidermal growth factor receptor (Homo sapiens), P00533 [L861Q]; conditions: at 0.1 µM
# [9] = system: Epidermal growth factor receptor (Homo sapiens), P00533 [L861Q]; conditions: at 1 µM
# [10] = system: Epidermal growth factor receptor (Homo sapiens), P00533 [T790M]; conditions: at 0.1 µM
# Epidermal growth factor receptor (Homo sapiens), P00533 [T790M], sequence (P00533 whole entry T790M): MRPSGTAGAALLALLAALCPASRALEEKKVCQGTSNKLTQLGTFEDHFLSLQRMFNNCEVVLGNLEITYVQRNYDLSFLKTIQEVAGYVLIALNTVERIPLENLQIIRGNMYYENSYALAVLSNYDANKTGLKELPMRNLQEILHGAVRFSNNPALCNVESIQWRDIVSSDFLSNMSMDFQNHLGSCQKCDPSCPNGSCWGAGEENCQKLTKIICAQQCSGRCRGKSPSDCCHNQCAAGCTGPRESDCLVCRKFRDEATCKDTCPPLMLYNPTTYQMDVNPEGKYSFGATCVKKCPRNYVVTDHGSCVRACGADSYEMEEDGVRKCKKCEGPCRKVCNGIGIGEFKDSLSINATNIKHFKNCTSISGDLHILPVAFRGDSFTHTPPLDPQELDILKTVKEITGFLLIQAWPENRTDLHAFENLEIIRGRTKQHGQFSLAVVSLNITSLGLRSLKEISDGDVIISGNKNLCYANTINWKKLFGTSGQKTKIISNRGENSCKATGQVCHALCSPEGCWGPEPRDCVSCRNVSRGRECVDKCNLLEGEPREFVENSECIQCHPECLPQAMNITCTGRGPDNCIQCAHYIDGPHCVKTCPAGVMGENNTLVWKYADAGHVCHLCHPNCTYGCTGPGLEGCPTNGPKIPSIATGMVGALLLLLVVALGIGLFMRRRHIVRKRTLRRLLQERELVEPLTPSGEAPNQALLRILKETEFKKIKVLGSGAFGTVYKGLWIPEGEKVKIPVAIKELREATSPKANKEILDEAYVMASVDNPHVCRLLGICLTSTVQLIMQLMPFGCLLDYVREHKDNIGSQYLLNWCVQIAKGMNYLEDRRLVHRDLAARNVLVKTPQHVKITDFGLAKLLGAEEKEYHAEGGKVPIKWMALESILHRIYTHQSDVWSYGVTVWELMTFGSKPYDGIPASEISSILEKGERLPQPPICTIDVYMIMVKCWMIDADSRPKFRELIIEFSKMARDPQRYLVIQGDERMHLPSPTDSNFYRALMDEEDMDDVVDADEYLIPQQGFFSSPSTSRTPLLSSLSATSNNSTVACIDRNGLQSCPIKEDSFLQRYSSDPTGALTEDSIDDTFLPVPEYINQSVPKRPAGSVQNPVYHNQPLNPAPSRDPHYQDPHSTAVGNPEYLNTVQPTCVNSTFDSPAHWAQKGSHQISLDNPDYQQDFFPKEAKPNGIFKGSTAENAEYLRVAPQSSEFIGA
# Tyrosine-protein kinase CSK (Homo sapiens), sequence (P41240 2-450 limits assumed): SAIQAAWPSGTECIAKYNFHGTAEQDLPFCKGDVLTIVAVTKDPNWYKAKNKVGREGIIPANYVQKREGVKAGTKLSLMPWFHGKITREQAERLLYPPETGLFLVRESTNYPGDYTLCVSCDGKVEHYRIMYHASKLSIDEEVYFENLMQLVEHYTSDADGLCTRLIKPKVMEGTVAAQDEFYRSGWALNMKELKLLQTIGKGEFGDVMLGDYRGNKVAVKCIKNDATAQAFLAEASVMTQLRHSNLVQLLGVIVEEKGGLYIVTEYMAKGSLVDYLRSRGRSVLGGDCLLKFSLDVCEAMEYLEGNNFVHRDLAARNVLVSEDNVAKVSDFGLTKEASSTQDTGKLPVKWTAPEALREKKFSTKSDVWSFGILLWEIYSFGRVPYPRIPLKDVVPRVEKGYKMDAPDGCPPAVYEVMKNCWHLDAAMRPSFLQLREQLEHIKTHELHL
structure (smiles),measurement,setting,value
Cc1nnc(-c2ccc(C)c(-c3ccc(C(=O)NCc4ccc(Cl)cc4)cc3)c2)o1,inhibition,[1],5.62%
same,inhibition,[2],0.22%
same,inhibition,[3],-0.21%
same,inhibition,[4],-3.58%
same,inhibition,[5],-0.27%
same,inhibition,[6],1.36%
same,inhibition,[7],2.71%
same,inhibition,[8],2.71%
same,inhibition,[9],1.09%
same,inhibition,[10],0.7%
COc1ccc2cc(-c3c(-c4ccncc4)nc(-c4ccc([S+](C)[O-])cc4C)n3C)ccc2c1 (stereo not given),inhibition,[1],-1.23%
same,inhibition,[2],-2.64%
same,inhibition,[3],-4.31%
same,inhibition,[4],2.02%
same,inhibition,[5],7.54%
same,inhibition,[6],-1.17%
same,inhibition,[7],5.96%
same,inhibition,[8],-0.12%
same,inhibition,[9],9.44%
same,inhibition,[10],-0.7%
CN(C)CCCNc1nccc(-c2c(-c3ccc(F)cc3)nn3cc(C(F)(F)F)ccc23)n1,inhibition,[1],-0.64%
same,inhibition,[2],5.29%
same,inhibition,[3],11.1%
same,inhibition,[4],-2.27%
same,inhibition,[5],1.24%
same,inhibition,[6],0.77%
same,inhibition,[7],2.36%
same,inhibition,[8],1.57%
same,inhibition,[9],-2.56%
same,inhibition,[10],1.53%
Cc1ccc(C(=O)NC2CCC2)cc1-c1ccc(C(=O)NCC2CC2)cc1,inhibition,[1],0.62%
same,inhibition,[2],0.33%
same,inhibition,[3],1.1%
same,inhibition,[4],10.4%
same,inhibition,[5],7.15%
same,inhibition,[6],3.77%
same,inhibition,[7],4.05%
same,inhibition,[8],4.21%
same,inhibition,[9],4.15%
same,inhibition,[10],1.73%
CN1CCN(CCCNc2nc3ccc(Oc4ccc(NC(=O)Nc5cc(C(F)(F)F)ccc5F)cc4)cc3[nH]2)CC1,inhibition,[1],-3.31%
same,inhibition,[2],73.9%
same,inhibition,[3],83.6%
same,inhibition,[4],-3.44%
same,inhibition,[5],0.24%
same,inhibition,[6],1%
same,inhibition,[7],0.13%
same,inhibition,[8],0.67%
same,inhibition,[9],-4.02%
same,inhibition,[10],0.51%
NC(=O)Cc1ccccc1Oc1nccc(-c2c(-c3ccc(F)cc3)ncn2C2CCNCC2)n1,inhibition,[1],0.29%
same,inhibition,[2],0.48%
same,inhibition,[3],0.75%
same,inhibition,[4],2.22%
same,inhibition,[5],4.51%
same,inhibition,[6],2.34%
same,inhibition,[7],8.03%
same,inhibition,[8],1.25%
same,inhibition,[9],-0.04%
same,inhibition,[10],0.99%
COc1ccc2ncn(-c3cc(O[C@H](C)c4ccccc4Cl)c(C(N)=O)s3)c2c1,inhibition,[1],4.14%
same,inhibition,[2],1.2%
same,inhibition,[3],0.87%
same,inhibition,[4],-5.57%
same,inhibition,[5],-2.35%
same,inhibition,[6],0.76%
same,inhibition,[7],6.08%
same,inhibition,[8],3.26%
same,inhibition,[9],1.91%
same,inhibition,[10],1.16%
FC(F)(F)c1cccc(Nc2nccc(-c3cnn4nc(-c5ccccc5)ccc34)n2)c1,inhibition,[1],1.44%
same,inhibition,[2],0.05%
same,inhibition,[3],2.08%
same,inhibition,[4],-0.78%
same,inhibition,[5],0.92%
same,inhibition,[6],-0.7%
same,inhibition,[7],-0.57%
same,inhibition,[8],1.2%
same,inhibition,[9],0.07%
same,inhibition,[10],1.28%
COc1cc2ncn(-c3cc(OCc4ccccc4C(F)(F)F)c(C(C)=O)s3)c2cc1OC,inhibition,[1],3.13%
same,inhibition,[2],3.54%
same,inhibition,[3],5.22%
same,inhibition,[4],-0.8%
same,inhibition,[5],1.81%
same,inhibition,[6],-2.47%
same,inhibition,[7],3.36%
same,inhibition,[8],1.73%
same,inhibition,[9],0.09%
same,inhibition,[10],2.46%
O=C(Nc1n[nH]c2cc(-c3cc(F)ccc3F)ccc12)C1CC1,inhibition,[1],2.29%
same,inhibition,[2],2.61%
same,inhibition,[3],4.77%
same,inhibition,[4],1.18%
same,inhibition,[5],2.02%
same,inhibition,[6],1.19%
same,inhibition,[7],3.64%
same,inhibition,[8],2.35%
same,inhibition,[9],-0.56%
same,inhibition,[10],0.87%
NC(=O)c1cc(-c2ccncc2)cc(-c2ccccc2)c1N,inhibition,[1],16.1%
same,inhibition,[2],4.49%
same,inhibition,[3],27.6%
same,inhibition,[4],8.28%
same,inhibition,[5],18%
same,inhibition,[6],4.58%
same,inhibition,[7],39.7%
same,inhibition,[8],3.24%
same,inhibition,[9],11.9%
same,inhibition,[10],1.64%
O=C1NC(=O)C(c2cccc(Cl)c2)=C1Nc1ccc(Cl)c(C(=O)O)c1,inhibition,[1],1.91%
same,inhibition,[2],3.06%
same,inhibition,[3],4.88%
same,inhibition,[4],1.44%
same,inhibition,[5],2.17%
same,inhibition,[6],1.51%
same,inhibition,[7],5.24%
same,inhibition,[8],1.41%
same,inhibition,[9],2.94%
same,inhibition,[10],1%
O=C1Nc2ccc(I)cc2C1=Cc1cc(Br)c(O)c(Br)c1,inhibition,[1],4.94%
same,inhibition,[2],1.45%
same,inhibition,[3],3.44%
same,inhibition,[4],2.85%
same,inhibition,[5],-1.18%
same,inhibition,[6],-1.9%
same,inhibition,[7],2.8%
same,inhibition,[8],2.43%
same,inhibition,[9],3.74%
same,inhibition,[10],0.08%
COc1cccc(/C=N/Nc2ncnc3c2cnn3-c2cccc(OC)c2)c1,inhibition,[1],3.91%
same,inhibition,[2],1.34%
same,inhibition,[3],2.5%
same,inhibition,[4],1.31%
same,inhibition,[5],2.97%
same,inhibition,[6],2.05%
same,inhibition,[7],8.79%
same,inhibition,[8],1.95%
same,inhibition,[9],4.05%
same,inhibition,[10],0.54%
COc1ccc(C2=C(N3CCc4ccccc43)C(=O)NC2=O)cc1,inhibition,[1],9.3%
same,inhibition,[2],1.75%
same,inhibition,[3],1.87%
same,inhibition,[4],1.18%
same,inhibition,[5],3.59%
same,inhibition,[6],7.35%
same,inhibition,[7],7.13%
same,inhibition,[8],4.49%
same,inhibition,[9],6.05%
same,inhibition,[10],3.62%
CCc1ccc(Oc2nccc(-c3c(-c4ccc(F)cc4)ncn3C3CCNCC3)n2)cc1,inhibition,[1],10.3%
same,inhibition,[2],1.91%
same,inhibition,[3],3.52%
same,inhibition,[4],2.21%
same,inhibition,[5],7.66%
same,inhibition,[6],3.05%
same,inhibition,[7],15.9%
same,inhibition,[8],1.97%
same,inhibition,[9],5.92%
same,inhibition,[10],0.57%
Fc1ccc(-c2ncn(C3CCNCC3)c2-c2ccnc(Oc3ccc(F)c(F)c3)n2)cc1,inhibition,[1],2.38%
same,inhibition,[2],1.67%
same,inhibition,[3],2.09%
same,inhibition,[4],-3.12%
same,inhibition,[5],-0.79%
same,inhibition,[6],1.05%
same,inhibition,[7],7.57%
same,inhibition,[8],3.65%
same,inhibition,[9],4.21%
same,inhibition,[10],1.53%
